This note sets out measurements from the OligoGym collection.
Also: reference of the scale not given here.

In the first assay the target is COQ9. Nature of the assay: pooled miR-30 sensor sort-seq; sequence = guide strand. Particulars: shRNA.
Sequence TCCTCTTCTAGCACACGTGTGA gave a sensor-assay potency score (higher = more potent) of -0.72.

TATTAGGAACTGAAGAAGCAGC yielded a sensor-assay potency score (higher = more potent) of -1.33.

In the case of TTTCAAAGCTCTTTCAATCTGT, the sensor-assay potency score (higher = more potent) turned out to be 0.272.

In turn, TTTTCAATCACACAGTTGCAGT displayed a sensor-assay potency score (higher = more potent) of -1.24.

As to ATCATCACCAGCTCTGTTGTGT, the sensor-assay potency score (higher = more potent) was -0.201.

The sequence TCTAGCACACGTGTGAGCCGGG gave a sensor-assay potency score (higher = more potent) of 0.25.

The sequence TTCTGCTCATCTGAAGACCTTA showed a sensor-assay potency score (higher = more potent) of -0.0401.

TATTAGCTCACTGCCATCCTTC yielded a sensor-assay potency score (higher = more potent) of -0.456.

The sequence TTGGTCTGGTATTAGGAACTGA gave a sensor-assay potency score (higher = more potent) of -0.609.

Regarding TTGTGTTGTAGATGGCAGCCAG, the sensor-assay potency score (higher = more potent) is -0.498.

TTCATTGCATCATTAACCCGGT: the sensor-assay potency score (higher = more potent) was found to be 0.189.

Sequence TAGTCCTCCTCCTCCTCGCCGC showed a sensor-assay potency score (higher = more potent) of -1.01.

In another assay the target is CORIN. Described as above. The note with it: shRNA.
In turn, TAAATCTGTCTTTTAATCCATT displayed a sensor-assay potency score (higher = more potent) of -1.02.

TTGATTGTCTGAATTTTCCTCT returned a sensor-assay potency score (higher = more potent) of 0.641.

The sequence TTGAACTTTCATACAATCGTGA came in with a sensor-assay potency score (higher = more potent) of 0.765.
